Source: PubChem (several laboratories)
Shown are actives, neighbours in structure and some others; about 3.1% of the full set was active somewhere.
HSF1 inhib = HSF1 inhibitors in luciferase reporter cells, primary screen, cell-based, NIH3T3, luminescence; activity change, negative = inhibition, % at 7.5 µM (by protocol); NIH3T3-HGL HSE-luciferase, MG132-induced, luminescence 8 h; stronger effect = lower value; 300,000 compounds, 0.77% hits;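 active = more than half of replicate wells show activity change below -50%, luminescence cut by over half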;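 note: luciferase reports HSF-1 transcriptional activity via heat shock element; 0% = median of DMSO wells and -100% = zero luminescence signal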
HIF activator = HIF pathway transcriptional activators, primary screen, cell-based, U2OS HRE-luciferase, luminescence. U2OS HRE-luciferase reporter; normalized: DMSO 0%, desferrioxamine 100%. 300,000 compounds, 0.32% hits. activation, % at 7.5 µM (by protocol);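 active = mean activation of at least 10% of the iron chelator positive control signal, with at least half of replicates also reaching 10%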
HSF-1 act = HSF-1 activators, primary screen, NIH3T3-HGL cells, MG132 stress, luminescence, single point | NIH3T3-HGL HSF-1 luciferase reporter, 8 h; 100% = twice DMSO control signal | activation, % at 9 µM | 300,000 compounds, 1.7% hits | AID 504408, 2011;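 active = mean replicate activation of at least 50% with a set share of replicates each reaching 50%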;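 note: 0% = median of the neutral control wells and 100% = twice that signal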
HSP90 refold inh = HSP90 inhibitors, primary screen, cell lysate, luminescence; 290,000 compounds, 0.91% hits; AID 1789, 2009; inhibition, % at 5.6 µM; Rabbit reticulocyte lysate, luciferase refolding luminescence, 3 h;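 active = inhibition above the screen-wide mean plus 3 SD, computed separately per campaign, cut at about 16% in these data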;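 note: 0% = DMSO wells and 100% = 60 µM geldanamycin wells; inhibitors lower the luminescence because luciferase stays unfolded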
ARNT-TACC3 inh = disruptors of ARNT/TACC3 protein interaction, primary screen, biochemical, AlphaScreen, single concentration; inhibition, % at 9.99 µM; 390,000 compounds, 0.66% hits; AID 623870, 2012; AlphaScreen His-ARNT PAS-B/GST-TACC3 binding, luminescence; TACC3 fragment carries E629A point mutation;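 active = mean inhibition of replicates at least 50% and at least half of replicates each reaching 50%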;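 note: 0% = complete ARNT plus TACC3 wells and 100% = ARNT alone without TACC3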
Starred values were filed as active, the others as inactive; . = no result shown; + = active, no number.

SMILES | HSF1 inhib | HIF activator | HSF-1 act | HSP90 refold inh | ARNT-TACC3 inh
O=C(Nc1nc(-c2cccs2)cs1)c1cccc(S(=O)(=O)N2CCCCCC2)c1 | -61.3* | -0.6 | -69.9 | 2.3 | 3.0
C/C=C/c1ccc(OC)c(OC(C)=O)c1 | 15.9 | -0.2 | 8.4 | 1.9 | -4.6
Cn1ccnc1SCC(=O)N(C1CCCCC1)C1CCCCC1 | -68.3* | -1.1 | -75.0 | 0.0 | .
COc1ccc(NC(=O)Nc2ccc3c(c2)C(=O)N([C@@H](C)CO)C[C@@H](C)[C@@H](CN(C)Cc2ccccc2)OCCCC[C@H](C)O3)cc1 | . | . | . | . | 4.7
C[C@H](CO)N1C[C@H](C)[C@@H](CN(C)C(=O)NC2CCCCC2)Oc2ncc(C#CCN(C)C)cc2C1=O | . | . | . | . | -7.3
Cc1ccc(C(=O)O)cc1N1C(=O)c2cccc3c([N+](=O)[O-])ccc(c23)C1=O | -9.3 | 0.8 | -10.2 | 3.0 | 0.7
OCc1ccc(N=Nc2ccccc2)cc1 | 11.7 | 10.4* | 25.8 | . | 0.8
CCOC(=O)C(=O)Nc1nccs1 | -5.9 | -0.2 | 3.5 | -3.7 | -7.4
O=C(Nc1ccc(N2CCCC2)c(Cl)c1)c1ccc([N+](=O)[O-])o1 | . | . | . | 3.2 | 17.0
Cc1ccc(SCc2cn3cc(Cl)ccc3n2)cc1 | 22.3 | 2.9 | 54.2* | -3.8 | -4.9
O=C(CSc1nnc2ccc(-c3ccccn3)nn12)Nc1ccc(F)cc1F | -8.1 | 0.9 | -15.8 | . | -1.7
C[C@@H]1CN([C@@H](C)CO)C(=O)c2cc(-c3ccccc3)cnc2O[C@H]1CN(C)C(=O)c1ccccn1 | . | . | . | . | -7.2
C[C@@H]1CCCCO[C@@H](CN(C)C(=O)Nc2ccc(F)cc2)[C@H](C)CN([C@H](C)CO)C(=O)c2cc(NC(=O)Nc3ccccc3)ccc2O1 | . | . | . | . | -3.0
COc1ccc(S(=O)(=O)Nc2ccc3c(c2)C(=O)N([C@H](C)CO)C[C@H](C)[C@@H](CN(C)C(=O)Nc2ccc(F)cc2)OCCCC[C@@H](C)O3)cc1 | . | . | . | . | 1.3
CO[C@H]1CN(C)C(=O)c2ccc(NC(=O)C3CCOCC3)cc2OC[C@@H](C)N(Cc2cccnc2)C[C@@H]1C | . | . | . | . | -4.7
O=C([C@@H]1[C@@H](CO)[C@@H]2Cn3c(ccc(-c4cccnc4)c3=O)[C@H]1N2CC1CC1)N1CCCCC1 | . | . | . | . | 3.4
COc1cc([N+](=O)[O-])cc(/C=N/NC(=O)Cn2cncn2)c1O | -9.7 | -0.3 | -8.6 | 1.6 | 61.3*
CCn1c(-c2cccs2)nc2ccccc21 | 3.5 | 0.3 | 14.4 | -3.7 | -0.1
C[C@@H]1CN([C@@H](C)CO)C(=O)c2ccccc2-c2ccccc2CO[C@@H]1CN(C)C(=O)c1ccccc1 | . | . | . | . | -1.4
COCCOC(=O)N1C(=O)[C@@]2(c3ccccc31)[C@H](c1ccccc1OCCO)N1[C@H](c3ccccc3)[C@H](c3ccccc3)OC(=O)[C@H]1[C@@H]2C(=O)NC[C@H](O)c1ccccc1 | . | . | . | . | -8.2
COc1ccc(-n2c(C)cc(/C=C3\SC(=O)NC3=O)c2C)cc1 | 12.2 | 1.4 | 36.2 | -4.6 | 2.3
COc1ccc(-c2ccc3c(c2)O[C@H](CN(C)C)[C@H](C)CN([C@H](C)CO)S3(=O)=O)cc1 | . | . | . | . | -2.6
Clc1ccccc1CN1CCC(Cc2ccccc2)CC1 | 0.2 | -0.1 | 37.2 | 1.0 | -3.2
O=C(Nc1ccccc1C(=O)N1CCCC1)c1ncoc1-c1cccc(Cl)c1 | 22.1 | 0.3 | 61.6* | 1.5 | -6.1
C[C@H](CO)N1C[C@H](C)[C@@H](CN(C)Cc2ccc(Oc3ccccc3)cc2)Oc2ccc(NC(=O)Nc3cccc4ccccc34)cc2CC1=O | . | . | . | . | 76.4*
SMILES | HSF1 inhib | HIF activator | HSF-1 act | HSP90 refold inh | ARNT-TACC3 inh
CCCN=CC1=C(O)CC(c2ccccc2)CC1=O (stereo not given) | 3.3 | -0.7 | 5.4 | -1.8 | -2.2
O=C(NC(=S)Nc1ccc2oc(=O)ccc2c1)c1cc2ccccc2o1 | -84.0* | -1.3 | -85.5 | 2.9 | -4.4
CC1C(=O)NN=C1C(=O)N/N=C\c1ccc(O)cc1O (stereo not given) | -4.2 | -0.2 | 2.7 | 3.8 | 78.9*
O=C1CCCC2=C1C(c1ccccn1)Nc1ccc(C(=O)c3ccccc3)cc1N2 (stereo not given) | -4.5 | 0.3 | 20.6 | 1.6 | 46.5*
Cc1ccc(S(=O)(=O)N[C@@H]2C=C[C@@H](CC(=O)NC3CCCCC3)O[C@@H]2CO)cc1 | . | . | . | . | -3.6
Cc1noc(C)c1NC(=O)N(C)C[C@@H]1Oc2c(NC(=O)c3ccc(-c4nccs4)cc3)cccc2C(=O)N([C@H](C)CO)C[C@H]1C | . | . | . | . | 30.7*
CC(C)NC(=O)Nc1cccc2c1O[C@H](CN(C)Cc1ccc(Oc3ccccc3)cc1)[C@@H](C)CN([C@@H](C)CO)C2=O | . | . | . | . | +
O=C(O)c1cccc(NC2=C(Cl)C(=O)c3ccccc3C2=O)c1 | -88.1* | -2.1 | -89.8 | -7.1 | 15.6
CSCC[C@H](NC(=O)OC(C)(C)C)C(=O)N/N=C/c1cccc2cccnc12 | . | . | . | 2.4 | 62.2*
